In PubChem BioAssay:
Inconclusive results are not listed. Calls of active or inactive are those of the source.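 How the source made its calls, unless noted: active means Her2 level under about 52% in both replicate screens, with viability over 70% of control (limit read from the data); inconclusive means Her2 under the limit in one screen only, or viability under 70%; inactive means Her2 level above the set limit.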

Tests used:
[1] = Her2 expression decrease, cell viability multiplex – SKBR3 breast tumor cells, AlphaScreen, ATP viability, primary screen (AID 461); conditions: SKBR3 Her2 protein level, 18-24 h, measured here: SKBR3 viability, ATP luminescence, at 10 µM;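 on Her2 level: lower value means less Her2 protein in the cells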;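 on viability: percent of carrier control wells set as 100% viability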
[2] = molecular target: Receptor tyrosine-protein kinase erbB-2 (Homo sapiens) (UniProt P04626); assay: as above; conditions: 18-24 h, at 10 µM, stronger effect = lower value
[3] = reduced viability of SK-BR-3 breast cancer cells – cell-based, 24 h, human, pilot screen (AID 572;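 active means viability at or below 10% of carrier control in both of two separate runs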;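 further: compound exposure lasted between 18 and 24 h rather than exactly 24 h; 100% = carrier-treated control wells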); conditions: SK-BR-3 viability, CellTiter-Glo luminescence, at 10 µM, stronger effect = lower value
[4] = HUVEC growth inhibition – cell-based, human, primary screen (AID 575;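 active means viability at or below 30% in both replicate assays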;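 further: 100% = median of untreated cell wells with 0.1% DMSO on each plate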); conditions: HUVEC proliferation, CellTiter-Glo luminescence, 72 h; at 10 µM; stronger effect = lower value
[5] = H69AR cell proliferation blockers – human, duplicate replicates, primary screen (AID 580;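 active means viability at or under a set limit in both replicates, limit being median viability minus 3 SD, cut at about 48% in these data, passing the limit was not always enough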;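 further: 100% = mean luminescence of untreated wells and 0% = no signal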); conditions: H69AR lung tumor cells viability, ATP luminescence, 72 h; at 10 µM; stronger effect = lower value
[6] = MRP1 drug-resistance reversers in H69AR cells – cell-based, doxorubicin co-treatment, pilot screen (AID 601;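 active means viability loss from added drug above about 55%, and viability with drug at most 40%, in both replicates, limit read from the data, passing the limit was not always enough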); conditions: CellTiter-Glo, 72 h, at 10 µM; for differential viability (reversal): stronger effect = higher value
[7] = yeast transport mutant growth inhibition pilot in 384-well plates, post-Golgi transport modulator project (AID 636; in the data active means inhibition above about 31%); conditions: absorbance 615 nm, about 18 h, stronger effect = higher value
[8] = growth suppression of yeast trafficking mutant, preliminary HTS, modulators of trafficking downstream of Golgi apparatus project, 1536-format plate, OD 615 nm (AID 637; in the data active means inhibition above about 30%); conditions: yeast transport mutant growth, absorbance 615 nm, 18 h; stronger effect = higher value
[9] = S. cerevisiae growth inhibition in permissive medium (OD615), pilot counter-assay for S. cerevisiae lifespan shortening project, permissive growth control (AID 705;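 active means growth inhibition above 25% in both replicates, a cutoff set 3 SD above the mean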); conditions: OD615, 24 h, at 10 µM, stronger effect = higher value
[10] = S. cerevisiae growth inhibition in restrictive medium, OD615, pilot screen, restrictive growth control, yeast lifespan reduction project (AID 706;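 active means growth inhibition above a set limit, 3 SD over mean compound inhibition, in both replicates, cut at about 43% in these data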;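 further: modified DeaD lifespan yeast strain shifted to restrictive glucose medium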); conditions: OD615, 48 h, at 10 µM, stronger effect = higher value
[11] = doxorubicin toxicity protection in MRP-1 cells – H69AR cells, CellTiter-Glo, duplicate, MRP-1 activator project, pilot screen (AID 807;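 active means viability increase at or above a cutoff of the median across tested compounds plus 3 SD, cut at about 8.5% in these data, passing the limit was not always enough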;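 further: compound pretreatment 18-22 h then 72 h combined with doxorubicin; 0% = doxorubicin alone and 100% = vehicle without doxorubicin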); conditions: H69AR viability with doxorubicin, CellTiter-Glo luminescence; at 10 µM; stronger effect = higher value
[12] = viability of HCT116 without oncogenic beta-catenin – human colon tumor cells, pilot screen (AID 823;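 active means cell viability at or below a set limit in both duplicate runs, the limit being the all-compound median minus 4 SD, cut at about 23% in these data, passing the limit was not always enough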;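 further: 0% = wells killed by 20 µM Hyamine and 100% = untreated DMSO cell wells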); conditions: HCT116 beta-catenin knockout viability, CellTiter-Glo, 60 h; at 10 µM; stronger effect = lower value
[13] = viability of PTEN-null HCT116 cells – cell-based, HCT116 clonal line, CellTiter-Glo, pilot screen (AID 824;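 active means viability at or below 27.92% in each of two runs, the all-compound median minus 4 SD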;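 further: 0% = 20 µM Hyamine control and 100% = vehicle cell control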); conditions: HCT116 PTEN-deleted viability, 60 h, at 10 µM, stronger effect = lower value
[14] = RAM pathway blockade in budding yeast – dse1pr::URA3 reporter, 5-FOA selection, pilot screen (AID 869;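 active means inhibition over a set limit, the all-compound mean plus 3 SD, in both replicate runs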;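 further: 0% = DMSO wells with no growth and 100% = 10 µM 1-NA-PP1 with full growth; RAM network block rescues cells from 5-FOA so hits raise OD615 growth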); conditions: S. cerevisiae dse1pr::URA3 5-FOA growth, OD615, 2 d; at 10 µM; stronger effect = higher value; strain carries analog-sensitive mutant Cbk1 kinase
[15] = H69AR cells + 2 uM doxorubicin, measured here: viability with 2 uM doxorubicin, stronger effect = lower value
[16] = H69AR cells, compound alone cytotoxicity

Chain of Receptor tyrosine-protein kinase erbB-2 (Homo sapiens) (P04626 whole entry, looked up): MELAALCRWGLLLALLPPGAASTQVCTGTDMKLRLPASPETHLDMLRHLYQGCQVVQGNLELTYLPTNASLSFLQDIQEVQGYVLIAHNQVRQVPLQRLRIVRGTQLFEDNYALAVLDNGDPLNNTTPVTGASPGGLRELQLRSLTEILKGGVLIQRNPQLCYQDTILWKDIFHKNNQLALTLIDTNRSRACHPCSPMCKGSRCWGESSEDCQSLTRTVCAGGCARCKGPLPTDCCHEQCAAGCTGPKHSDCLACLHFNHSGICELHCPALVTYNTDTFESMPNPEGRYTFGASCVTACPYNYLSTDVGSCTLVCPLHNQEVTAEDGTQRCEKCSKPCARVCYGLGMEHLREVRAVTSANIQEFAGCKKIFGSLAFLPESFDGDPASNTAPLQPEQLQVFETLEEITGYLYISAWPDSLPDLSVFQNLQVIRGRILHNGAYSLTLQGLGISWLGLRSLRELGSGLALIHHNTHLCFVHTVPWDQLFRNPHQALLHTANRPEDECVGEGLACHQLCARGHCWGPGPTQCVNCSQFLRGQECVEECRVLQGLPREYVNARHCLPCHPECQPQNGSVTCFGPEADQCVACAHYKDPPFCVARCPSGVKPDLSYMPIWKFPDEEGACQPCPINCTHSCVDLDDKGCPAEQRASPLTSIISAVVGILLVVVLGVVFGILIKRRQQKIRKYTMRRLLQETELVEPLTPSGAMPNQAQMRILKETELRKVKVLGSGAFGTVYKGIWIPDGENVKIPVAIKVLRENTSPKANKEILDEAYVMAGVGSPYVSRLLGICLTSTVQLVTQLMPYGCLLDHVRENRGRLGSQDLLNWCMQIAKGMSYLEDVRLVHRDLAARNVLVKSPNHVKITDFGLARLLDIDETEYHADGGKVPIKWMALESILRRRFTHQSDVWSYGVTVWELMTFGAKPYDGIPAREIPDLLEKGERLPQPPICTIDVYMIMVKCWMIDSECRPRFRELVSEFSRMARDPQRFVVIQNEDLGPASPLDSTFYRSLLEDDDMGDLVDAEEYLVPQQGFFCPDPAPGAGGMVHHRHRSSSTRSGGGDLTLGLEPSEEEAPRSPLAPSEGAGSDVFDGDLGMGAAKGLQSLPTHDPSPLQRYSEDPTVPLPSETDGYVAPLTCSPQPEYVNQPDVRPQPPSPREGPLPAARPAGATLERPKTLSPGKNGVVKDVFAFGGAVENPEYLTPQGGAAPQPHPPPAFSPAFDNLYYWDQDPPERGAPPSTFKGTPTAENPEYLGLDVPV

SMILES | viability [1] [%] | Her2 level [2] | viability [3] | viability [4] | viability [5] | differential viability (reversal) ([6]; H69AR cells + 2 uM doxorubicin) | viability [6, 15] [%] | viability [6, 16] [%] | inhibition [7] | inhibition [8] | growth inhibition [9] | growth inhibition [10] | viability increase [11] | viability [12] | viability [13] | inhibition [14]
OC(CN1CCN(c2ccccc2)CC1)c1ccc2c(c1)CCN2 (configuration not stated) | 87.5 | 110% (inactive) | 87.5% (inactive) | 95.3% (inactive) | 69.5% (inactive) | -26% (inactive) | 95.5 | 69.5 | -2.4% (inactive) | 3.33% (inactive) | -10.4% (inactive) | -5.32% (inactive) | -6.11% (inactive) | 83.9% (inactive) | 84.4% (inactive) | 0.78% (inactive)
O=c1[nH]c(=O)n([C@H]2C[C@H](O)[C@@H](CO)O2)cc1F | 89 | 74% (inactive) | 89% (inactive) | 51.3% (inactive) | – | -40.6% (inactive) | 57 | 16.4 | – | – | – | – | – | – | – | –
N#C/C(C(=O)NCc1ccco1)=C1/SC(Cc2ccc(F)cc2)C(=O)N1c1ccccc1 (configuration not stated) | 112 | 84% (inactive) | 112% (inactive) | 88.3% (inactive) | – | -10.3% (inactive) | 58.3 | 48 | -3.68% (inactive) | -1.64% (inactive) | – | – | – | – | – | –
C=CCN1C(=O)/C(=C2/Sc3ccccc3N2C)SC1=Nc1c(C)n[nH]c1C | 107 | 86.5% (inactive) | 107% (inactive) | 85% (inactive) | 75.5% (inactive) | – | – | – | -5.2% (inactive) | 0.48% (inactive) | – | – | – | – | – | –
Cc1onc(-c2ccccc2Cl)c1C(=O)NCCn1c(C)cc2ccccc21 | 79 | 80.5% (inactive) | 79% (inactive) | 78.3% (inactive) | 83.3% (inactive) | -6.36% (inactive) | 89.6 | 83.3 | -3.2% (inactive) | 1.17% (inactive) | -8.05% (inactive) | 0.31% (inactive) | -2.02% (inactive) | 78.8% (inactive) | 85.7% (inactive) | 1.56% (inactive)
Cn1c(=O)n(Cc2ccccc2)c(=O)c2c1nc(NCC1CCCO1)n2Cc1ccccc1 (configuration not stated) | 81.5 | 103% (inactive) | 81.5% (inactive) | 74.4% (inactive) | 73.3% (inactive) | – | – | – | 0.79% (inactive) | -0.18% (inactive) | – | – | – | – | – | –
Cc1ccc(Cn2nnc3c(=O)[nH]c(C4CCN(S(=O)(=O)c5ccc(F)cc5)CC4)nc32)cc1 | 90.5 | 106% (inactive) | 90.5% (inactive) | 76.4% (inactive) | 86.2% (inactive) | – | – | – | -1.73% (inactive) | -5.16% (inactive) | – | – | – | – | – | –
CC(C)COC(=O)C1C2C=CC3(CN(C(C)c4ccc(Br)cc4)C(=O)C13)O2 (configuration not stated) | 114 | 100% (inactive) | 114% (inactive) | 101% (inactive) | 94.9% (inactive) | 11.3% (inactive) | 83.6 | 94.9 | -6.53% (inactive) | -5.74% (inactive) | -9.09% (inactive) | 5.3% (inactive) | -2.82% (inactive) | 98.3% (inactive) | 95.8% (inactive) | 0.915% (inactive)
COc1ccccc1-c1c(C)nn2c(N3CCC4(CC3)OCCO4)cc(C)nc12 | 90 | 89% (inactive) | 90% (inactive) | 99.3% (inactive) | – | 30.6% (inactive) | 29.3 | 60 | -1.05% (inactive) | -2.42% (inactive) | – | – | – | – | – | –
CC(C)(C)n1nnnc1C(c1ccccc1)N1CCc2ccccc2C1 (configuration not stated) | 107 | 82% (inactive) | 107% (inactive) | 42% (inactive) | – | 5.93% (inactive) | 43.4 | 49.3 | -7.26% (inactive) | -2.7% (inactive) | – | – | – | – | – | –
CSc1nc(N)nc(SCCS(=O)(=O)c2ccc(Cl)cc2)c1C#N | 90.5 | 68% (inactive) | 90.5% (inactive) | 56.6% (inactive) | – | -7.24% (inactive) | 34.2 | 26.9 | -3.47% (inactive) | -3.65% (inactive) | – | – | – | – | – | –
COc1ccc(-c2noc(CCC(=O)NCCCN3CCC(Cc4ccccc4)CC3)n2)cc1 | 87.5 | 77% (inactive) | 87.5% (inactive) | 33.1% (inactive) | – | -1.48% (inactive) | 64.4 | 63 | 1.05% (inactive) | -6% (inactive) | – | – | – | – | – | –
N#CC1=C(N)n2c(s/c(=C\c3ccco3)c2=O)=C(C#N)C1c1ccco1 (configuration not stated) | 100 | 31.5% (active) | 100% (inactive) | 78.6% (inactive) | – | -10.7% (inactive) | 58 | 47.4 | 0.13% (inactive) | -4.36% (inactive) | – | – | – | – | – | –
CCc1cc2c(=O)c(-c3nc4ccccc4[nH]3)coc2cc1OC(=O)N1CCOCC1 | 100 | 81.5% (inactive) | 100% (inactive) | 64.8% (inactive) | – | -13.9% (inactive) | 71.6 | 57.7 | -5.07% (inactive) | -5.08% (inactive) | – | – | – | – | – | –
C=C(c1ccc(O)cc1)c1ccc(O)cc1 | 105 | 93% (inactive) | 105% (inactive) | 70.8% (inactive) | – | -42.8% (inactive) | 87.9 | 45 | -5.92% (inactive) | -2.54% (inactive) | – | – | – | – | – | –
O=C(NC1CCc2ccccc21)C1CCN(S(=O)(=O)c2ccc(-n3cnnn3)cc2)CC1 (configuration not stated) | 74.5 | 85% (inactive) | 74.5% (inactive) | 96.4% (inactive) | – | -8.48% (inactive) | 63.5 | 55 | -2.63% (inactive) | -0.36% (inactive) | – | – | – | – | – | –
